# Source: PubChem BioAssay
# EPAC2 antag – validation of human EPAC2 antagonists; Q8WZA2; AID 1645886; Potency, µM (top dose mostly 112 µM), for the others: at the top dose activity, negative = inhibition, hits mostly inhibitors; 1.7% of 16,000 active; EPAC2 Rap1B BODIPY-GDP exchange, fluorescence;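 note: 100% = activation by cAMP agonist control; nearly all actives have a fitted effect of over 40% in size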
#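 Fluorescent exchange read-out: 100 nM EPAC2 with 250 nM RAP1B–BODIPY-GDP and 50 uM GDP; BODIPY-GDP release lowers fluorescence. Read at 480/540 nm every 5 min for 30 min at room temperature; normalized to 6.5 mM cAMP.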
# EPAC1 agonist – human EPAC1 agonism, validation; Potency, µM, without a hit: max response, positive = active, usual class: activators; 1% of 16,000 active; O95398; EPAC1 Rap1b BODIPY-GDP exchange, fluorescence; note: nearly all actives have a fitted effect of over 70% in size
# * hit, by the source's call; i = inactive; ? = inconclusive; ! = not active in a repeat; [ ] = another dose, or the depositor's remark. Sampled rows, rich in hits. Any-hit rate of the full collection: about 2.9%. Calls come from the whole dose curve; as a rule, active = well fitted curve in the direction sought with a large enough effect; inconclusive = small, poorly fitted or top-dose-only effect, or another doubt; inactive = no such curve, though single readings can be large; an effect the other way counts as inactive or inconclusive. Unless noted, % is set by controls: 0 for no effect and ±100 for the full control effect; potency is the fitted concentration of half-maximal effect.
SMILES,EPAC2 antag,EPAC1 agonist
c1ccc(N2CCC3(CCNCC3)CC2)nc1,10.1%,-46.6%
CC(=O)Oc1c2c(c(CC=C(C)C)c3c1C(=O)C1=CC4CC5C(C)(C)OC(C/C=C(\C)C(=O)O)(C4=O)[C@]15O3)OC(C)(CCC=C(C)C)C=C2 (some centres not stated),70.8µM*,-207.3%
O=c1c2ccccc2[se]n1-c1ccccc1,39.8µM*!,7.8%
Cc1ccccc1-n1c(C)nc2ccccc2c1=O,5.0%[239 µM],-8.9%
CC(=O)CC1CCCCN1 (configuration not stated),1.4%,?
C/C(=C\c1csc(C)n1)[C@@H]1C[C@@H]2O[C@]2(C)CCC[C@H](C)[C@H](O)[C@@H](C)C(=O)C(C)(C)[C@@H](O)CC(=O)O1,11.5%,-24.7%
O=C(CN1CCCCC1)c1ccccc1,-6.5%,4.8%
Clc1ccc(CSC(Cn2ccnc2)c2ccc(Cl)cc2Cl)cc1 (configuration not stated),44.7µM*!,50.1µM*!
O=C1c2ccccc2C(=O)C1C(=O)C(c1ccccc1)c1ccccc1,79.4µM*,20.8%
CCCCC/C=C\C/C=C\C/C=C\C/C=C\CCCC(=O)Nc1ccc(O)cc1,31.6µM*,-69.6%
CC(C)CN1CCC2(CC1)CCN(C(=O)Oc1ccccc1)CC2,-10.2%,-85.9%
COP(=S)(OC)Oc1ccc(SC)c(C)c1,?,10.1%
CCOP(=O)(NC(C)C)Oc1ccc(SC)c(C)c1 (configuration not stated),50.1µM*,-45.1%
Cc1nnc2n1-c1sc(CCc3ccc(CC(C)C)cc3)cc1C(c1ccccc1Cl)=NC2C (configuration not stated),?,-179.3%
Cn1cc(C2=C(c3cn(C4CCN(Cc5ccccn5)CC4)c4ccccc34)C(=O)NC2=O)c2ccccc21,-12.2%,16.8%
C[C@@H](C(=O)OC1C[C@H]2CC[C@@H](C1)N2C)c1ccc(Br)cc1 (some centres not stated),-20.2%,11.1%
CCN1C[C@@]2(C)CC[C@@H](OC)[C@@]34C2C(O)[C@@]2(OCO[C@]25CC(OC)C2C[C@@]3(O)C5C2O)C14 (some centres not stated),i,8.3%
CCOC(=O)[C@]12Cc3cc(N(C)C)ccc3[C@H]1N(Cc1ccccc1)C(=O)c1ccccc12,79.4µM*,29.3%
C=C[C@H]1CN2CCC1C[C@@H]2C(O)c1ccnc2ccccc12 (some centres not stated),-15.3%,1.6%
CCOC(=O)[C@]12Cc3cc4c(cc3[C@H]1N(Cc1ccccc1)C(=O)c1ccccc12)OCO4,?,23.1%
CCC(N)C(O)c1ccc(O)c(O)c1 (configuration not stated),-10.0%,10.0%
COC(=O)/C(C)=C\CC12OC(C)(C)C3CC(C=C4C(=O)c5c(OC)c6c(c(CC=C(C)C)c5OC431)OC(C)(CCC=C(C)C)C=C6)C2=O (configuration not stated),-22.6%,-78.0%
O=c1oc2ccccc2c(O)c1C(CC(O)c1ccc(-c2ccc(Br)cc2)cc1)c1ccccc1 (configuration not stated),79.4µM*,-13.9%
CCCCC/C=C\C/C=C\C/C=C\C/C=C\CCCC(=O)NCC(=O)O,40.3%,8.5%
C[C@]12CCC(=O)C(O)=C1CC[C@@H]1[C@@H]2CC[C@]2(C)C(=O)CC[C@@H]12,-17.8%,1.5%
CCCCCCCCc1ccc(O)cc1,35.5µM*,-224.9%
NNCc1ccccc1,-1.5%,24.2%
CCCCc1ccc(C(=O)O)nc1,-6.2%,-0.9%
O=C(Nc1ccccc1-c1ccc(Cl)cc1)c1cccnc1Cl,8.91µM*,25.3%
N#C/C(=C/c1ccc(O)c(O)c1)C(N)=S,-23.7%,-9.6%
